Laboratory results reported in PubChem BioAssay (Tox21).
Results filed as inconclusive are left out. Calls of active or inactive are those of the source. Unless noted, the call rests on the fitted dose curve; in most records, active means well fitted curve in the direction sought with a large enough effect in the repeat runs; inconclusive means weak or mixed curves; inactive means no such curve, though single readings can be large; an effect the other way counts as inactive or inconclusive.

Experiments:
[1] = qHTS assay to identify small molecule agonists of the RXR signaling pathway - cell viability counter screen (AID 1159529); further: series mostly up to about 77 µM; nearly all actives have a fitted effect of over 50% in size
Summary of the method: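 Luminescence from CellTiter-Glo (30 min, RT) measured viability in the same wells as the beta-lactamase reporter readout. Cells: GeneBLAzer RXR-alpha HEK 293T, 2% charcoal-stripped FBS. Compound exposure 16 hr, 37 C.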

[2] = qHTS assay to identify small molecule antagonists of the retinoid acid receptor (RAR) signaling pathway - cell viability counter screen (AID 1159551); further: nearly all actives have a fitted effect of over 35% in size
Summary of the method: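 Cytotoxicity counter screen: ATP content quantified by CellTiter-Glo luminescence in C3RL4 cells treated 6 hr at 37 C with compound and retinol (1 uM final). Cells plated at 1,000/well and cultured overnight before dosing.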

[3] = qHTS assay to identify small molecule antagonists of the estrogen related receptor (ERR) signaling pathway from Tox21 library - cell viability counter screen (AID 1224834); further: nearly all actives have a fitted effect of over 30% in size
Summary of the method: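 CellTiter-Fluor fluorescence, read after 30 min at 37 C, measures viability of ERR cells. Cells plated at 2,000/well and incubated 6 h before pin-tool compound addition, then exposed 17.5 hours at 37 C.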

[4] = target: Luciferin 4-monooxygenase (Photinus pyralis) (UniProt P08659); assay: qHTS assay to identify small molecule inhibitors of firefly luciferase (AID 1224835); further: series mostly up to about 120 µM; nearly all actives have a fitted effect of over 25% in size
Summary of the method: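 Inhibition of purified Photinus luciferase is measured by luminescence. Substrate levels (D-luciferin, ATP) sit at their KM values. Each compound is tested in a concentration series.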

[5] = qHTS assay to identify small molecule agonists of the constitutive androstane receptor (CAR) signaling pathway - cell viability counter screen (AID 1224836); further: series mostly up to about 92 µM; nearly all actives have a fitted effect of over 45% in size
Summary of the method: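 Viability read-out: CellTiter-Fluor fluorescence after 23 h compound exposure at 37 C/5% CO2 in double-stable HepG2-CYP2B6-hCAR cells, with PK11195 present at 0.75 uM final; compounds tested in 15-point titration.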

[6] = qHTS assay to identify small molecule antagonists of the constitutive androstane receptor (CAR) signaling pathway - cell viability counter screen (AID 1224837); further: series mostly up to about 92 µM; nearly all actives have a fitted effect of over 45% in size
Summary of the method: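 Cytotoxicity counter-screen: CellTiter-Fluor fluorescence after 23 h compound exposure (15-point qHTS) in double-stable HepG2-CYP2B6-hCAR cells, with 50 nM CITCO added.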

[7] = target: Nuclear receptor subfamily 1 group I member 3 (Homo sapiens) (UniProt Q14994); assay: qHTS assay to identify small molecule antagonists of the constitutive androstane receptor (CAR) signaling pathway (AID 1224838);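 further: HepG2 cells stably expressing hCAR with CYP2B6 luciferase reporter stimulated by CITCO; nearly all actives have a fitted effect of over 40% in size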
Summary of the method: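 Antagonism measured as luciferase signal (ONE-Glo, 30 min, room temperature) in CAR-stimulated cells: HepG2-CYP2B6-hCAR double-stable line exposed 24 hr at 37 C to compound in a 15-point series plus 50 nM CITCO.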

[8] = target: Nuclear receptor subfamily 1 group I member 3 (Homo sapiens) (UniProt Q14994); assay: qHTS assay to identify small molecule agonists of the constitutive androstane receptor (CAR) signaling pathway (AID 1224839);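 further: HepG2 cells stably carrying human CAR and a CYP2B6 luciferase reporter; series mostly up to about 92 µM; nearly all actives have a fitted effect of over 15% in size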
Summary of the method: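 Luminescence read-out (ONE-Glo, 30 min, room temperature) from double-stable HepG2-CYP2B6-hCAR cells exposed 24 h to 15-point compound series in presence of 0.75 uM PK11195 final.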

[9] = qHTS assay to identify small molecule antagonists of the estrogen related receptor signaling pathway with the pleiotropic PPARgamma coactivator (PGC) from Tox21 10K library - cell viability counter screen (AID 1224840; active means well fitted cell-killing curve with a large enough effect in the repeat runs, not every such curve was filed as active; further: nearly all actives have a fitted effect of over 40% in size)
Summary of the method: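 Counter-screen for cytotoxicity: after 17.5 h compound exposure at 37 C, CellTiter-Fluor reagent added to PGC/ERR cells for 30 min and fluorescence read. Cells were seeded at 2,000 per well 6 h before dosing.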

[10] = target: Thyrotropin receptor (Homo sapiens) (UniProt P16473); assay: qHTS assay to identify small molecule agonists of the thyroid stimulating hormone receptor (TSHR) signaling pathway (AID 1224843; calls by dose curve; further: nearly all actives have a fitted effect of over 45% in size)
Summary of the method: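 A cell-based cAMP HTRF format was run in TSHR-transfected HEK293 cells, 800 per well. Treatment: 30 min, room temperature. Detection: 1 h with labelled cAMP and anti-cAMP cryptate. Concentration-response over 15 points, three replicates.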

[11] = qHTS assay to identify small molecule agonists of the hypoxia (HIF-1) signaling pathway - cell viability counter screen (AID 1224844; calls by dose curve; further: nearly all actives have a fitted effect of over 50% in size)
Summary of the method: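 Cytotoxicity measured by CellTiter-Glo ATP luminescence in the wells also read for beta-lactamase signal. Cells were HRE-bla ME-180 (2,000/well, 0.5% dialyzed FBS), exposed to compounds for 17 h at 37C.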

[12] = qHTS assay to identify small molecule antagonists of the estrogen related receptor signaling pathway with the pleiotropic PPARgamma coactivator (PGC) from Tox21 10K library (AID 1224841; call rule not given here; further: series mostly up to about 92 µM; actives are mostly falling curves and most rising ones were filed inactive; nearly all actives have a fitted effect of over 50% in size)
Summary of the method: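 Luminescence (One-Glo, 30 min at room temperature) after 18 h compound treatment at 37 C of PGC/ERR reporter cells plated at 2,000 cells/well and settled 6 h beforehand.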

[13] = qHTS assay to identify small molecule agonists of the estrogen related receptor signaling pathway with the pleiotropic PPARgamma coactivator (PGC) from Tox21 10K library (AID 1224842); further: nearly all actives have a fitted effect of over 15% in size
Summary of the method: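 Luminescence from One-Glo (30 min, room temperature) measured after PGC/ERR cells had 18 h at 37 C with pinned compound (23 nL in DMSO). Cells had been seeded at 2,000 per well and pre-incubated 6 h.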

Measured: Potency

Chain of Luciferin 4-monooxygenase (Photinus pyralis) (P08659 whole entry, looked up): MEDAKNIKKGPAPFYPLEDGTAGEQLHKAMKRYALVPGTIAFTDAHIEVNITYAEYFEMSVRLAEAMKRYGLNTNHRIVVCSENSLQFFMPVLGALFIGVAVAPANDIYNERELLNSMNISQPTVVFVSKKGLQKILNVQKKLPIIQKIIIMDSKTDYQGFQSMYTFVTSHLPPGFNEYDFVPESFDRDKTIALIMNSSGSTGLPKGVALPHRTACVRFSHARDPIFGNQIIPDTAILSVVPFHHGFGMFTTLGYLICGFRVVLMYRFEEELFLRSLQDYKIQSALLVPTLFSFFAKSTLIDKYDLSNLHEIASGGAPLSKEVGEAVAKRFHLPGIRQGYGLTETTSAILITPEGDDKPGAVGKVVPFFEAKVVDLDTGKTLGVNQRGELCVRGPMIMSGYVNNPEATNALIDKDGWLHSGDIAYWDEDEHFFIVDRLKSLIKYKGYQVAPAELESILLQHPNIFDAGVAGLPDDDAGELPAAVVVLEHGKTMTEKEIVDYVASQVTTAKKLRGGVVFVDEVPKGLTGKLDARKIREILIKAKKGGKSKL
Chain of Nuclear receptor subfamily 1 group I member 3 (Homo sapiens) (Q14994 whole entry, looked up): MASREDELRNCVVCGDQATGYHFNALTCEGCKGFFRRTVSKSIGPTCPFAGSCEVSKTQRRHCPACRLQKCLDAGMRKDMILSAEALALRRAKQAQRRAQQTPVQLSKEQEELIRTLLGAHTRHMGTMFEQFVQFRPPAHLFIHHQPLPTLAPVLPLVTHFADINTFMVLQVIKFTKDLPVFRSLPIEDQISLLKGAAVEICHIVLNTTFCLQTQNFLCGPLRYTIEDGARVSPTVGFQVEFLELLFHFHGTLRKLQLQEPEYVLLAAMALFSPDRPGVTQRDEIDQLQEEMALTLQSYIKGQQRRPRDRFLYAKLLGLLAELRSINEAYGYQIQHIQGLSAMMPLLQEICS
Chain of Thyrotropin receptor (Homo sapiens) (P16473 whole entry, looked up): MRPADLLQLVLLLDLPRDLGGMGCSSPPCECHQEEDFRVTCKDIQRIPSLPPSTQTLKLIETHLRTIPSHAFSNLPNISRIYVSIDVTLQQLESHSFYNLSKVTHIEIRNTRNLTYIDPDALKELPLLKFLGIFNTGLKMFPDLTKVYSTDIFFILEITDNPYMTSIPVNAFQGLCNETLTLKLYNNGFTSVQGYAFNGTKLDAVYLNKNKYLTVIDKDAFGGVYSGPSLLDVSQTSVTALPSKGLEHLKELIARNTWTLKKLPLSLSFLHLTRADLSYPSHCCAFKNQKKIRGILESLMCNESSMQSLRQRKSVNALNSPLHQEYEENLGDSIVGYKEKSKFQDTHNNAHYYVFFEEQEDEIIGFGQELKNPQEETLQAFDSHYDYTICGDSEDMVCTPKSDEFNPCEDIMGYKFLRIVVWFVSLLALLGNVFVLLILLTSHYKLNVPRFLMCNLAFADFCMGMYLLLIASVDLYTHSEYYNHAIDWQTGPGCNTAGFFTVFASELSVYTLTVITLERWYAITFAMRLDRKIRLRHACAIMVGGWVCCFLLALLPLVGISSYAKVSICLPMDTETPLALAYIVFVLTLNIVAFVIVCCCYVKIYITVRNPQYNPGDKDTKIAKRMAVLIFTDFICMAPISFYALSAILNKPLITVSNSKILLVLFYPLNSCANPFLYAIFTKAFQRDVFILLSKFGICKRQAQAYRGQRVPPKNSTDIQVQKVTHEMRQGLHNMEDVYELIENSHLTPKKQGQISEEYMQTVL

CCCC(=O)Nc1ccc(O)c(C(C)=O)c1
inactive: [1] | [2] | [3] | [4] | [5] | [6] | [7] | [8] | [9] | [10] | [11]

N=c1ccn2c(n1)O[C@H]1[C@H](O)[C@@H](CO)O[C@H]12
inactive: [1] | [2] | [3] | [4] | [5] | [6] | [9] | [10] | [11]

O=C(O)C1(C(=O)O)CCC1.[NH2-].[NH2-].[Pt+2]
inactive: [1] | [2] | [3] | [4] | [5] | [6] | [7] | [9] | [10] | [11]

NCCCN1CCOCC1
inactive: [1] | [2] | [3] | [4] | [5] | [6] | [7] | [8] | [9] | [12] | [11]

C=CCOC(=O)CCC1CCCCC1
inactive: [1] | [2] | [3] | [4] | [5] | [6] | [7] | [8] | [9] | [13] | [11]

CC/C=C\CCOC(=O)CC
inactive: [1] | [2] | [3] | [4] | [5] | [6] | [9] | [10] | [11]
